# Data taken from PubChem BioAssay (EPA / NIEHS).
# “And” between values parts separate entries of the source, which are not always exact repeats. Identical values can stand only once. Inconclusive results are not listed. The source made the active and inactive calls. How the source made its calls: active means hit-call score of the fitted dose curve at least 0.9, where 1 is the maximum; inconclusive means response in the unintended direction; inactive means score below 0.9.
# Columns and labels:
# [1] = target: Tyrosine-protein phosphatase non-receptor type 13 (Homo sapiens) (UniProt Q12923); assay: NVS_ENZ_hPTPN13: NovaScreen (NVS) Enzymatic Assay for human Protein Tyrosine Phosphatase Non-receptor Type 13 (PTPN13) (AID 2283205)
# Procedure, shortened: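 Cell-free assay of recombinant human PTPN13 with a fluorescent substrate, product separated by electrophoretic mobility shift and read 0.5 h after dosing. Primary screen at 25 uM in duplicate, then concentration-response up to 50 uM. Loss of signal fitted against DMSO.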
# [2] = target: human Sirtuin 2 (SIRT2), SIRT2 (gene 22933) (UniProt Q8IXJ6); assay: NVS_ENZ_hSIRT2: NovaScreen (NVS) Enzymatic Assay for human Sirtuin 2 (SIRT2) (AID 2283217)
# Procedure, shortened: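 Cell-free recombinant human SIRT2, fluorescent substrate with product separated by electrophoretic mobility shift, 1 hr. Screened in duplicate at 25 uM; hits rerun singly in concentration-response up to 50 uM, relative to DMSO.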
# [3] = target: human Sirtuin 3 (SIRT3), SIRT3 (gene 23410) (UniProt Q9NTG7); assay: NVS_ENZ_hSIRT3: NovaScreen (NVS) Enzymatic Assay for human Sirtuin 3 (SIRT3) (AID 2283222)
# Procedure, shortened: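 Cell-free enzyme assay with recombinant protein and fluorescent substrate, product separated by electrophoretic mobility shift; read 1 hour after dosing. Screened in duplicate at 25 uM, then singleton concentration-response up to 50 uM; loss of signal versus DMSO.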
# [4] = target: Serine/threonine-protein phosphatase PP1-alpha catalytic subunit (Homo sapiens) (UniProt P62136); assay: NVS_ENZ_hPPP1CA: NovaScreen (NVS) Enzymatic Assay for human Protein Phosphatase 1 Aatalytic subunit Alpha (PPP1CA) (AID 2283200)
# Procedure, shortened: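 Recombinant enzyme activity read by fluorescence with electrophoretic mobility shift separating substrate from product, 1.33 h after dosing; loss of signal vs DMSO baseline. Primary screen in duplicate at 25 uM; actives retested in concentration-response up to 50 uM.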
# [5] = target: human Protein Tyrosine Phosphatase Non-receptor Type 1 (PTPN1), PTPN1 (gene 5770) (UniProt P18031); assay: NVS_ENZ_hPTPN1: NovaScreen (NVS) Enzymatic Assay for human Protein Tyrosine Phosphatase Non-receptor Type 1 (PTPN1) (AID 2283201)
# Procedure, shortened: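 Cell-free fluorogenic-substrate activity assay on recombinant enzyme, read 1.33 h after dosing by fluorescence and electrophoretic mobility shift; loss of signal vs DMSO baseline. Primary screen in duplicate at 25 uM, hits then run in concentration-response up to 50 uM.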
# [6] = target: human Protein Tyrosine Phosphatase Non-receptor Type 2 (PTPN2), PTPN2 (gene 5771) (UniProt P17706); assay: NVS_ENZ_hPTPN2: NovaScreen (NVS) Enzymatic Assay for human Protein Tyrosine Phosphatase Non-receptor Type 2 (PTPN2) (AID 2283207)
# Procedure, shortened: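 Cell-free recombinant enzyme with fluorescent substrate, product separated by electrophoretic mobility shift; read 1 h after dosing. Primary screen single concentration (25 uM) in duplicate; actives followed in concentration series; loss of signal versus DMSO.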
# [7] = target: human Protein Tyrosine Phosphatase Non-receptor Type 4 (PTPN4), PTPN4 (gene 5775) (UniProt P29074); assay: NVS_ENZ_hPTPN4: NovaScreen (NVS) Enzymatic Assay for human Protein Tyrosine Phosphatase Non-receptor Type 4 (PTPN4) (AID 2283208)
# Procedure, shortened: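 Cell-free assay of PTPN4 expressed in Sf9 cells, using a fluorescent substrate with product separated by mobility shift; read 1.33 h after dosing. Single-point screen at 25 uM, then concentration-response up to 50 uM. Loss of signal relative to DMSO.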
# [8] = target: human Protein Tyrosine Phosphatase Non-receptor Type 9 (PTPN9), PTPN9 (gene 5780) (UniProt P43378); assay: NVS_ENZ_hPTPN9: NovaScreen (NVS) Enzymatic Assay for human Protein Tyrosine Phosphatase Non-receptor Type 9 (PTPN9) (AID 2283209)
# Procedure, shortened: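 Sf9-expressed enzyme in a cell-free assay, fluorescence read 1.33 h after dosing with mobility-shift separation of substrate and product. Tested at 25 uM in duplicate, then up to 50 uM; signal loss versus DMSO.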
# [9] = target: human Protein Tyrosine Phosphatase Receptor Type B (PTPRB), PTPRB (gene 5787) (UniProt P23467); assay: NVS_ENZ_hPTPRB: NovaScreen (NVS) Enzymatic Assay for human Protein Tyrosine Phosphatase Receptor Type B (PTPRB) (AID 2283211)
# Procedure, shortened: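 Recombinant human PTPRB with a fluorescent substrate, product separated by electrophoretic mobility shift; read 1 h after dosing. Primary screen in duplicate at 25 uM; actives then retested in concentration series; loss of signal versus DMSO.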
# [10] = target: human Protein Tyrosine Phosphatase Receptor Type M (PTPRM), PTPRM (gene 5797) (UniProt P28827); assay: NVS_ENZ_hPTPRM: NovaScreen (NVS) Enzymatic Assay for human Protein Tyrosine Phosphatase Receptor Type M (PTPRM) (AID 2283215)
# Procedure, shortened: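 Cell-free recombinant PTPRM with fluorogenic substrate; product separated from substrate by electrophoretic mobility shift and read by fluorescence, 1.33 h after dosing. Primary screen single concentration (25 uM) in duplicate; actives retested in concentration series; loss of signal versus DMSO.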
# [11] = target: human Rho Associated Coiled-coil Containing Protein Kinase 1 (ROCK1), ROCK1 (gene 6093) (UniProt Q13464); assay: NVS_ENZ_hROCK1: NovaScreen (NVS) Enzymatic Assay for human Rho Associated Coiled-coil Containing Protein Kinase 1 (ROCK1) (AID 2283214)
# Procedure, shortened: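 Cell-free recombinant human ROCK1 activity assay; fluorescent substrate and product separated by electrophoretic mobility shift, read 1 h after dosing. Screened in duplicate at 25 uM; loss of signal versus DMSO baseline scored as inhibition.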
# [12] = target: human Phosphatase and Tensin Homolog (PTEN), PTEN (gene 5728) (UniProt P60484); assay: NVS_ENZ_hPTEN: NovaScreen (NVS) Enzymatic Assay for human Phosphatase and Tensin Homolog (PTEN) (AID 2283203)
# Procedure, shortened: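 Cell-free recombinant human PTEN with fluorescent substrate; product separated by electrophoretic mobility shift and read by fluorescence 1 h after dosing. Primary screen in duplicate at 25 uM, actives followed in concentration series versus DMSO.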
# [13] = target: Tyrosine-protein phosphatase non-receptor type 14 (Homo sapiens) (UniProt Q15678); assay: NVS_ENZ_hPTPN14: NovaScreen (NVS) Enzymatic Assay for human Protein Tyrosine Phosphatase Non-receptor Type 14 (PTPN14) (AID 2283206)
# Procedure, shortened: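 Cell-free recombinant human PTPN14 with fluorescent substrate, read 0.5 h after dosing by fluorescence and electrophoretic mobility shift separating substrate from product. Primary screen at 25 uM in duplicate; hits run to 50 uM maximum; loss of signal versus DMSO.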
# [14] = target: Tyrosine-protein phosphatase non-receptor type 11 (Homo sapiens) (UniProt Q06124); assay: NVS_ENZ_hPTPN11: NovaScreen (NVS) Enzymatic Assay for human Protein Tyrosine Phosphatase Non-receptor Type 11 (PTPN11) (AID 2283202)
# Procedure, shortened: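 Recombinant human PTPN11 activity on a fluorescent substrate, with substrate/product separated by electrophoretic mobility shift; read 0.5 h after dosing, loss of signal vs DMSO. Duplicate 25 uM screen, then concentration-response up to 50 uM.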
# [15] = target: human Protein Tyrosine Phosphatase Receptor Type F (PTPRF), PTPRF (gene 5792) (UniProt P10586); assay: NVS_ENZ_hPTPRF: NovaScreen (NVS) Enzymatic Assay for human Protein Tyrosine Phosphatase Receptor Type F (PTPRF) (AID 2283213)
# Procedure, shortened: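 Cell-free fluorescence enzyme assay with recombinant protein and substrate; product separated by electrophoretic mobility shift. Read 1 h after dosing, single 25 uM duplicate screen, then concentration-response up to 50 uM; loss of signal vs DMSO.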
# [16] = target: human Sirtuin 1 (SIRT1), SIRT1 (gene 23411) (UniProt Q96EB6); assay: NVS_ENZ_hSIRT1: NovaScreen (NVS) Enzymatic Assay for human Sirtuin 1 (SIRT1) (AID 2283219)
# Procedure, shortened: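 Cell-free recombinant SIRT1 with a fluorescent substrate; substrate and product separated by electrophoretic mobility shift and read by fluorescence intensity, 1 h after dosing. Primary screen at 25 uM in duplicate; hits re-run in concentration-response up to 50 uM, relative to DMSO.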
# [17] = target: human Protein Tyrosine Phosphatase Non-receptor Type 6 (PTPN6), PTPN6 (gene 5777) (UniProt P29350); assay: NVS_ENZ_hPTPN6: NovaScreen (NVS) Enzymatic Assay for human Protein Tyrosine Phosphatase Non-receptor Type 6 (PTPN6) (AID 2283210)
# Procedure, shortened: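 Cell-free assay with recombinant PTPN6 expressed in SF9 cells, fluorescent substrate, product separated from substrate by electrophoretic mobility shift; read 1.33 hours after dosing. Primary screen in duplicate at 25 uM, actives retested in concentration series; DMSO baseline.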
# [18] = target: human Raf-1 Proto-Oncogene, serine/threonine Kinase (RAF1), RAF1 (gene 5894) (UniProt P04049); assay: NVS_ENZ_hRAF1: NovaScreen (NVS) Enzymatic Assay for human Raf-1 Proto-Oncogene, serine/threonine Kinase (RAF1) (AID 2283216)
# Procedure, shortened: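 Cell-free recombinant kinase with specific fluorescent substrate, product separated by electrophoretic mobility shift; read 1 h after dosing. Primary screen at 25 uM in duplicate; hits then run in concentration-response up to 50 uM, fitted as loss of signal versus DMSO.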
# [19] = target: human SRC Proto-Oncogene, Non-receptor Tyrosine Kinase (SRC), SRC (gene 6714) (UniProt P12931); assay: NVS_ENZ_hSRC: NovaScreen (NVS) Enzymatic Assay for human SRC Proto-Oncogene, Non-receptor Tyrosine Kinase (SRC) (AID 2283223)
# Procedure, shortened: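 Cell-free kinase activity assay with fluorescent substrate, product separated by electrophoretic mobility shift, read 1 h after dosing. Duplicate single point at 25 uM, then concentration-response up to 50 uM; loss of signal versus DMSO.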
# [20] = target: Tyrosine-protein phosphatase non-receptor type 12 (Homo sapiens) (UniProt Q05209); assay: NVS_ENZ_hPTPN12: NovaScreen (NVS) Enzymatic Assay for human Protein Tyrosine Phosphatase Non-receptor Type 12 (PTPN12) (AID 2283204)
# Procedure, shortened: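 Single-concentration duplicates (25 uM) preceded singleton concentration-response up to 50 uM for chemicals passing threshold. Cell-free recombinant PTPN12 activity was read 1.33 h after dosing via fluorescence after mobility-shift separation; loss of signal versus DMSO.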
# human Sirtuin 2 (SIRT2), SIRT2 (gene 22933), sequence (Q8IXJ6 whole entry, looked up): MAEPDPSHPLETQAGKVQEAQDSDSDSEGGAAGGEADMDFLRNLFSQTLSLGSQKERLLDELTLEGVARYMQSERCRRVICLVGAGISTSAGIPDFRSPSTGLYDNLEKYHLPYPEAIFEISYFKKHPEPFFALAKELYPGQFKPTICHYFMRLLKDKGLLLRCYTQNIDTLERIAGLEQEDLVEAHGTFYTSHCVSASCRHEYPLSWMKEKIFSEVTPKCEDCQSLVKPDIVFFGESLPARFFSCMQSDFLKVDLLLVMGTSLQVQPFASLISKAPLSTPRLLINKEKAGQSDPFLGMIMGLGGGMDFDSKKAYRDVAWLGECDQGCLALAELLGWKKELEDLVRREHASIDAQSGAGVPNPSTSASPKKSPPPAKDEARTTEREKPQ
# human Protein Tyrosine Phosphatase Non-receptor Type 6 (PTPN6), PTPN6 (gene 5777), sequence (P29350 whole entry, looked up): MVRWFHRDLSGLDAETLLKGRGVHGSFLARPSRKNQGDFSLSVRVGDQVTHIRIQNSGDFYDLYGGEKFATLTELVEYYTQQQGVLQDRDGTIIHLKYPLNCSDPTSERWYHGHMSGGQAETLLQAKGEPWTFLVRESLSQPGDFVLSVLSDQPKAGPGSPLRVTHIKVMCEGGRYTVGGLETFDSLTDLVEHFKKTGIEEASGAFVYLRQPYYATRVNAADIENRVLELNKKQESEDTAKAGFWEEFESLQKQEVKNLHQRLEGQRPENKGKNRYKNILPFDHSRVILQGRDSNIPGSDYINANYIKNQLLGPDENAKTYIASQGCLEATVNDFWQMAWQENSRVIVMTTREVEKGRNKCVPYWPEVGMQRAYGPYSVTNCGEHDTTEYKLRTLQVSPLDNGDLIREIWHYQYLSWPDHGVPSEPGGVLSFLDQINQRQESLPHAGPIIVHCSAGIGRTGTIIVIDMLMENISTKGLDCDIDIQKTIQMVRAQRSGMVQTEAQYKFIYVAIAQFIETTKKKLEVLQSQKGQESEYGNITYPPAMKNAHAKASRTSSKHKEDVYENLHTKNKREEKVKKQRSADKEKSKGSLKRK
# Serine/threonine-protein phosphatase PP1-alpha catalytic subunit (Homo sapiens), sequence (P62136 whole entry, looked up): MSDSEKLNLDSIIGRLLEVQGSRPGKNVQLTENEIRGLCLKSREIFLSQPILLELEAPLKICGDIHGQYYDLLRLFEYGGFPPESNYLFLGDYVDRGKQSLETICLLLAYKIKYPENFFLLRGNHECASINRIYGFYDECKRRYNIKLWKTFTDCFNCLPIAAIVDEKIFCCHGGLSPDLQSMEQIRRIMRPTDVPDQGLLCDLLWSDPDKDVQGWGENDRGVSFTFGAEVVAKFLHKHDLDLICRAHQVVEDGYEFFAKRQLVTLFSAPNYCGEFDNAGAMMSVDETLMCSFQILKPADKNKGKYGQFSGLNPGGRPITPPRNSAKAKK
# human Protein Tyrosine Phosphatase Non-receptor Type 4 (PTPN4), PTPN4 (gene 5775), sequence (P29074 whole entry, looked up): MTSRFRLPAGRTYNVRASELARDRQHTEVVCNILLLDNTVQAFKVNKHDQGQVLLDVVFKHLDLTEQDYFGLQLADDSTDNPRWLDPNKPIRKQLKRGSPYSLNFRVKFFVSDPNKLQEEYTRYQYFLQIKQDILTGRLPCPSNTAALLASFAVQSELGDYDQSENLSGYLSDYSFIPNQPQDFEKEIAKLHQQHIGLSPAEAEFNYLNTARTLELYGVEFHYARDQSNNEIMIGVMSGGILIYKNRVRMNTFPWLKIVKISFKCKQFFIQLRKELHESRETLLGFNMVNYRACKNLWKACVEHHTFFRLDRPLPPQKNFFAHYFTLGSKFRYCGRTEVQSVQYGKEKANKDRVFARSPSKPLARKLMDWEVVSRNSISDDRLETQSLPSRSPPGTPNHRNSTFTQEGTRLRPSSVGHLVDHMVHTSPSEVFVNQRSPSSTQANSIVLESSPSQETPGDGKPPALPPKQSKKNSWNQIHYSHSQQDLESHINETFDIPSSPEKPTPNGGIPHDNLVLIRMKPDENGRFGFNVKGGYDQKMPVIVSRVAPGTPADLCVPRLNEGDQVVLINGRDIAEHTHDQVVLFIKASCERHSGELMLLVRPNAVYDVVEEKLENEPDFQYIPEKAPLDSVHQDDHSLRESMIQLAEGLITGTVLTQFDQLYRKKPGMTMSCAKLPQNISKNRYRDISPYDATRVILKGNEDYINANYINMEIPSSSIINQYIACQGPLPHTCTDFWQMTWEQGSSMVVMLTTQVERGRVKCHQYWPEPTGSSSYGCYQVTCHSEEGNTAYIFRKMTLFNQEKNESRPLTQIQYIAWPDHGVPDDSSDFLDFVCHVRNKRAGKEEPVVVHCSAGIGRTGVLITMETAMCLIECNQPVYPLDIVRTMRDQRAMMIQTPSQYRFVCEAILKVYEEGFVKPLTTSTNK
# human Phosphatase and Tensin Homolog (PTEN), PTEN (gene 5728), sequence (P60484 whole entry, looked up): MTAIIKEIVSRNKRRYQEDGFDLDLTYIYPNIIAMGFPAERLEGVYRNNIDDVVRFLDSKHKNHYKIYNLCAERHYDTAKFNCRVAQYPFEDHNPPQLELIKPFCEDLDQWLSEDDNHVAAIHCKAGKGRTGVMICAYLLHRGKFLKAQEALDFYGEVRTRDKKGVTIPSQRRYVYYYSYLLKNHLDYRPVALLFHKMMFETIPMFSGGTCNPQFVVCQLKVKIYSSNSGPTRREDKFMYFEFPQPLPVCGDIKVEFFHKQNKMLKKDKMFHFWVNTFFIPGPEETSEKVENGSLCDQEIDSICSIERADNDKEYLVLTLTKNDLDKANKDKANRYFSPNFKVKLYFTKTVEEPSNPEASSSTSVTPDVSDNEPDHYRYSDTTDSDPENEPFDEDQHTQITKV
# human Sirtuin 1 (SIRT1), SIRT1 (gene 23411), sequence (Q96EB6 whole entry, looked up): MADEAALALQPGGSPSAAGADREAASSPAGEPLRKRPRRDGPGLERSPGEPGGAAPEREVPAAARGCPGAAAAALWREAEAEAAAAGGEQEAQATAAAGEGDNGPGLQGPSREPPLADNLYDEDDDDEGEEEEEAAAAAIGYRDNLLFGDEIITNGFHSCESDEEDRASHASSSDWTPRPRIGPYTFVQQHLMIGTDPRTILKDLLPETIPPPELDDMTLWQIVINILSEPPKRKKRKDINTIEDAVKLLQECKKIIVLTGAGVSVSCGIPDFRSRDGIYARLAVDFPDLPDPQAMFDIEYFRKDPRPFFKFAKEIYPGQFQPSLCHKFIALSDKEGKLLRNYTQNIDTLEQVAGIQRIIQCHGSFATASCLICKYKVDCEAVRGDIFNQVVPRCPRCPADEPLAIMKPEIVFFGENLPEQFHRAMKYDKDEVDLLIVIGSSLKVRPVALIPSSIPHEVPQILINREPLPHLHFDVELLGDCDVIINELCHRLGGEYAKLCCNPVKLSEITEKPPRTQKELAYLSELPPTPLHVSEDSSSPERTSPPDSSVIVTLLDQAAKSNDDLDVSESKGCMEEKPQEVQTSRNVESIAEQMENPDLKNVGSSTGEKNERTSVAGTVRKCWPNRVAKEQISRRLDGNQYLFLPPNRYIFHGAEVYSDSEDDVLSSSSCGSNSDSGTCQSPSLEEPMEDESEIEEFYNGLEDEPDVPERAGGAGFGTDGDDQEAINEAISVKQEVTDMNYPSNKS
# human Raf-1 Proto-Oncogene, serine/threonine Kinase (RAF1), RAF1 (gene 5894), sequence (P04049 whole entry, looked up): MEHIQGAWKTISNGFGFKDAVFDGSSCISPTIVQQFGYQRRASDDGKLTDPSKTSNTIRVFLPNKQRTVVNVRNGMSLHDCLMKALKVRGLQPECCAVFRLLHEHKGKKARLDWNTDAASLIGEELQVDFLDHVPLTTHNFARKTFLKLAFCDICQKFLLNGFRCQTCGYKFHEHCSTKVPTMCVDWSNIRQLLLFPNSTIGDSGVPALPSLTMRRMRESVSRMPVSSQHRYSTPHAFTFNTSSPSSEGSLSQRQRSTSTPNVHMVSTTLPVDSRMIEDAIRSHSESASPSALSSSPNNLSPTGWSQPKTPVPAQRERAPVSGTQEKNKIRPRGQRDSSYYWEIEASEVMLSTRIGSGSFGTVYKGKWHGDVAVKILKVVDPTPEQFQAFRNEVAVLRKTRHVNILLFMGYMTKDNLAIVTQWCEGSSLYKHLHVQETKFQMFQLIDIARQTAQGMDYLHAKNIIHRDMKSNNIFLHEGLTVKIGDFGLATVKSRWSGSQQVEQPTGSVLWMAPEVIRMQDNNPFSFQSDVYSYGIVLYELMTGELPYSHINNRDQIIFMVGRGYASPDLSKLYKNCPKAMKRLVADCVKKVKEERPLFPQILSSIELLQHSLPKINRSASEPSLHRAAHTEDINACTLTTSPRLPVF
# human Sirtuin 3 (SIRT3), SIRT3 (gene 23410), sequence (Q9NTG7 whole entry, looked up): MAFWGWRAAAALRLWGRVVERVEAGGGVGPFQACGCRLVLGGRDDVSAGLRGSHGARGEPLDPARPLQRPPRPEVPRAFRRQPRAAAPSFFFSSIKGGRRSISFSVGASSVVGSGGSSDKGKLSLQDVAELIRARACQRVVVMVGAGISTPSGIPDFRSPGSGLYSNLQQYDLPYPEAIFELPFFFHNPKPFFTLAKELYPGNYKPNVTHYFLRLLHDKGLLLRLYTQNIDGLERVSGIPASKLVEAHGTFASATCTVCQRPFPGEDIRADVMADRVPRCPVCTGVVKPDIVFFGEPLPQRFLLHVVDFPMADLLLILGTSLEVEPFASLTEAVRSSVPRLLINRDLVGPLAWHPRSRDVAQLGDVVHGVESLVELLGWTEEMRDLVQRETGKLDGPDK
# human Protein Tyrosine Phosphatase Non-receptor Type 2 (PTPN2), PTPN2 (gene 5771), sequence (P17706 whole entry, looked up): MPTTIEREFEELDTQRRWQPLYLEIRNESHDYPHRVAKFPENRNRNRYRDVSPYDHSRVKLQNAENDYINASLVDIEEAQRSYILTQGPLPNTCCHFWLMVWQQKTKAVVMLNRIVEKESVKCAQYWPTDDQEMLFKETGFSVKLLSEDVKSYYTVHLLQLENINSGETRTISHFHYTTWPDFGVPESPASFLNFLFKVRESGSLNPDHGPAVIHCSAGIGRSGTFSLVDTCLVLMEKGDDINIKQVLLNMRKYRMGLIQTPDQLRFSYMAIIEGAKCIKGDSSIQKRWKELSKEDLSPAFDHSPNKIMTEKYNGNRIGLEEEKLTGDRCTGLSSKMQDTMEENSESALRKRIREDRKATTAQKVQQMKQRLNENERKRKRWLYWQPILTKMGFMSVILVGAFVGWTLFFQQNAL
smiles,measurement,setting,value
CO/C=C(/C(=O)OC)c1ccccc1Oc1cc(Oc2ccccc2C#N)ncn1,AC50,[1],0.113 µM (active)
same,outcome,[2],inactive
same,outcome,[3],inactive
Cc1cc(Cl)ccc1OCC(=O)O,outcome,[4],inactive
COP(=S)(OC)Oc1nc(Cl)c(Cl)cc1Cl,outcome,[5],inactive
COc1nc(C)nc(NC(=O)NS(=O)(=O)c2ccccc2Cl)n1,outcome,[6],inactive
same,outcome,[7],inactive
same,outcome,[8],inactive
same,outcome,[9],inactive
same,outcome,[10],inactive
N#Cc1cc(Br)c(O)c(Br)c1,outcome,[7],inactive
same,outcome,[8],inactive
same,outcome,[11],inactive
C#CCOS(=O)OC1CCCCC1Oc1ccc(C(C)(C)C)cc1 (configuration not stated),outcome,[12],inactive
Oc1ccccc1-c1ccccc1,outcome,[4],inactive
CCOP(=S)(OCC)SCn1c(=O)oc2cc(Cl)ccc21,outcome,[13],inactive
CC1COC(Cn2cncn2)(c2ccc(Oc3ccc(Cl)cc3)cc2Cl)O1 (configuration not stated),outcome,[11],inactive
same,outcome,[3],inactive
COc1ccc(C(c2ccc(OC)cc2)C(Cl)(Cl)Cl)cc1,outcome,[14],inactive
same,outcome,[10],inactive
CON(C)C(=O)Nc1ccc(Cl)c(Cl)c1,outcome,[12],inactive
same,outcome,[11],inactive
CN(C)C(=S)SSC(=S)N(C)C,outcome,[15],inactive
same,outcome,[2],inactive
same,AC50,[16],6.68 µM (active)
C=CCC1=C(C)C(OC(=O)C2C(C=C(C)C)C2(C)C)CC1=O (configuration not stated),outcome,[8],inactive
same,outcome,[17],inactive
same,outcome,[18],inactive
same,outcome,[3],inactive
CCCC1COC(Cn2cncn2)(c2ccc(Cl)cc2Cl)O1 (configuration not stated),outcome,[19],inactive
CCNc1nc(Cl)nc(NC(C)C)n1,outcome,[9],inactive
COc1nc(NC(C)C)nc(NC(C)C)n1,outcome,[9],inactive
CS/C(C)=N/OC(=O)N(C)SN(C)C(=O)O/N=C(\C)SC,AC50,[16],6.69 µM (active)
Fc1ccc(Oc2ccnc3cc(Cl)cc(Cl)c23)cc1,AC50,[18],17 µM (active)
same,outcome,[2],inactive
O=C(O)COc1nc(Cl)c(Cl)cc1Cl,outcome,[6],inactive
CNC(=O)ON=CC(C)(C)SC,outcome,[18],inactive
N#Cc1nn(-c2c(Cl)cc(C(F)(F)F)cc2Cl)c(N)c1S(=O)C(F)(F)F (configuration not stated),outcome,[3],inactive
Cc1c(F)c(F)c(COC(=O)C2C(/C=C(\Cl)C(F)(F)F)C2(C)C)c(F)c1F (configuration not stated),outcome,[7],inactive
same,outcome,[8],inactive
CCOC(=O)CC(SP(=S)(OC)OC)C(=O)OCC (configuration not stated),outcome,[4],inactive
CCON=C(CC)C1=C(O)CC(c2c(C)cc(C)cc2C)CC1=O (configuration not stated),outcome,[18],inactive
Cc1ccc(-c2c(Cl)nc(C#N)n2S(=O)(=O)N(C)C)cc1,outcome,[12],inactive
same,outcome,[15],inactive
CNC(=S)S,outcome,[14],inactive
same,outcome,[20],inactive
same,outcome,[13],inactive
same,outcome,[6],inactive
same,AC50,[8],13.5 µM (active)
same,outcome,[17],inactive
same,outcome,[9],inactive
same,AC50,[15],15.5 µM (active)
same,outcome,[10],inactive
same,outcome,[19],inactive
CCc1nn(C)c(C(=O)NCc2ccc(C(C)(C)C)cc2)c1Cl,outcome,[7],inactive
same,AC50,[8],16.4 µM (active)
same,outcome,[3],inactive
CCCN(CCC)c1c([N+](=O)[O-])cc(S(N)(=O)=O)cc1[N+](=O)[O-],outcome,[4],inactive
same,outcome,[5],inactive
same,outcome,[14],inactive
same,outcome,[1],inactive
same,outcome,[13],inactive
same,outcome,[9],inactive
same,outcome,[3],inactive
CC(C)(C)c1ccc(CSc2cnn(C(C)(C)C)c(=O)c2Cl)cc1,AC50,[8],17 µM (active)
O=C(O)c1nc(Cl)ccc1Cl,outcome,[18],inactive
O=C(Nc1ccccc1)Nc1ccnc(Cl)c1,outcome,[18],inactive
CCCCNC(=O)OCC#CI,outcome,[4],inactive
same,outcome,[13],inactive
same,outcome,[7],inactive
same,outcome,[2],inactive
same,AC50,[16],11.9 µM (active) and 10.7 µM (active)
same,outcome,[3],inactive
CCCCOC(=O)c1ccccc1C(=O)OCCCC,outcome,[14],inactive
same,outcome,[13],inactive
same,outcome,[17],inactive
same,outcome,[18],inactive
